Laboratory results as given in PubChem BioAssay AID2796 (The Scripps Research Institute Molecular Screening Center, 2010).
About 8,000 (2.5%) of roughly 320,000 compounds were called active. This excerpt belongs to a sample that is enriched for actives. Values without a mark were called inactive. Cut-off read from the data, not from the text of the source: active = activation above about 47%; inactive = the rest.

Each molecule was assayed against Aryl hydrocarbon receptor (Homo sapiens) (UniProt P35869) (assay: AHR activators, primary screen, cell-based, luminescence, luciferase reporter, human (AID 2796;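 note: 0% = vehicle wells and 100% = reference agonist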)). Details: AHR-responsive luciferase reporter cells, at 5 µM, active compounds read high.
Sequence of Aryl hydrocarbon receptor (Homo sapiens) (P35869 whole entry, looked up): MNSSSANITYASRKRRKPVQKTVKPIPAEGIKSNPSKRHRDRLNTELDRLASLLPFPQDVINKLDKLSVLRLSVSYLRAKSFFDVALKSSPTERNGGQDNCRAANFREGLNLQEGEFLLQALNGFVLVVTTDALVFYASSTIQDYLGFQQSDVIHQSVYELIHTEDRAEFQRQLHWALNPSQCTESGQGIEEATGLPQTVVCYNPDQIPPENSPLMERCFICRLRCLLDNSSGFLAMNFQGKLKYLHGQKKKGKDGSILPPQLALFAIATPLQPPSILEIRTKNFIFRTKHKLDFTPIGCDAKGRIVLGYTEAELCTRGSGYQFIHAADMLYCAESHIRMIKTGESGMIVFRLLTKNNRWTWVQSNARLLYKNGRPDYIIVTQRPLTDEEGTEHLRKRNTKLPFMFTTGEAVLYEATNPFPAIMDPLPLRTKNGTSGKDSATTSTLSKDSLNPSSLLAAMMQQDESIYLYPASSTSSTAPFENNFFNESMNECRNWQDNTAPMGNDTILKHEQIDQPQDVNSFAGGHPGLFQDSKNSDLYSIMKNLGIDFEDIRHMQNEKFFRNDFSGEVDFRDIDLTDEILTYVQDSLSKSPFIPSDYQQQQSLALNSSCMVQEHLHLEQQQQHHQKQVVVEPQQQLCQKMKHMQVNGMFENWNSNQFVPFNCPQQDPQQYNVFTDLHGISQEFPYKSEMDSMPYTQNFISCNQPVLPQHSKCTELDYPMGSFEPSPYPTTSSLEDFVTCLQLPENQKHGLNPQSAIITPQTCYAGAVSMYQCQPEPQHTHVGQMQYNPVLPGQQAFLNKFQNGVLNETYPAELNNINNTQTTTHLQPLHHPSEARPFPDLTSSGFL

| SMILES | activation |
| --- | --- |
| COc1ccc(Nc2cc(Sc3ccc(OC)cc3)ncn2)cc1 | 54% (active) |
| OCCNc1nc(Nc2ccc(Cl)c(Cl)c2)nc2ccccc12 | 124% (active) |
| Cc1nnc(SCC(=O)Nc2cccc(N)c2)n1-c1ccccc1 | 7.29% |
| CCOC(=O)C1CCN(S(=O)(=O)c2c(C)noc2C)CC1 | -0.3% |
| CSC1=N/C(=C\C=C\c2cccs2)C(=O)S1 | 8.97% |
| CCOc1cc(-c2cc(-c3ccc(OC)cc3)nc(N)c2C#N)ccc1O | 0.62% |
| O=C(COC(=O)c1ccc([N+](=O)[O-])o1)NC12CC3CC(CC(C3)C1)C2 | 0.67% |
| COc1cccc(C2c3[nH]c4ccccc4c3CCN2Cc2cccc(C)n2)c1 (stereo not given) | 17.2% |
| CSc1nc2sc3c(c2c(=O)[nH]1)CCc1ccccc1-3 | 74% (active) |
| Cc1cc(N/N=C\c2ccc(Br)cc2)nc(-n2nc(C)cc2C)n1 | 27.3% |
| CC1=NNC(=O)C1CC(=O)N/N=C/c1ccncc1 (stereo not given) | -0.52% |
| CCc1noc(C)c1C(=O)Nc1nc(-c2ccccc2)cs1 | 55.4% (active) |
| CCn1c(=N)n(CC(=O)c2cccc(OC)c2)c2ccccc21 | 50.3% (active) |
| O=C(Cn1nc(Cc2cccnc2)c2ccccc2c1=O)NCC1COc2ccccc2O1 (stereo not given) | 0.07% |
| CCCCNC(=O)C1(c2ccc(OC)cc2)CCOCC1 | 0.03% |
| COc1cc2[nH]c(=S)n(Cc3ccc(C)o3)c(=O)c2cc1OC | 73.8% (active) |
| COC(=O)C1=C(C)N(C(C)c2ccccc2)C(=O)/C1=C\c1ccco1 (stereo not given) | 1.2% |
| Cc1nn(Cc2ccccc2)c(C)c1C(=O)NCCCN1CCCC1=O | 2.56% |
| CN(Cc1ccccc1)C(=O)C(=O)c1cn(CC(=O)N2CCCC2)c2ccccc12 | 0.47% |
| O=c1oc(-c2ccco2)nc2sc3c(c12)CCCCC3 | 5.12% |
| COC(=O)C(C)C1Sc2ccccc2NC1=O (stereo not given) | -0.86% |
| CCOc1ccccc1NC(=O)COc1ccc(S(=O)(=O)N2CCCC2)cc1 | 7.9% |
| Brc1cnc2ccccc2c1N1CCCCC1 | -3.31% |
| COc1cc(Cl)ccc1OCc1cc(C(=O)N2CC[C@@H]3CCCC[C@H]3C2)no1 | 6.28% |

| SMILES | activation |
| --- | --- |
| Cc1nn(Cc2ccc(Cl)cc2)c(Cl)c1/C=N/NC(=O)c1cccnc1 | 96.6% (active) |
| Fc1ccc(Nc2nnns2)cc1 | -0.19% |
| COCc1nnc(NC(=O)c2ccc3c(c2)OCO3)s1 | 50% (active) |
| COc1cc(NC(=O)CSc2ccc(-c3cccnc3)nn2)cc(OC)c1 | 44.9% |
| CCC1CCCCN1CCNC(=O)c1[nH]c(C)c(C(C)=O)c1C (stereo not given) | 1.61% |
| Fc1ccccc1-c1cc2cc3c(cc2cn1)OCO3 | 77.2% (active) |
| COc1ccc(Nc2ncc(F)c(N3CCOCC3)n2)cc1 | 22.4% |
| Cn1c(N)c(C(=O)COC(=O)c2ccc3ccccc3c2)c(=O)n(C)c1=O | -1.74% |
| CC(C(=O)N=Nc1c(O)n(C)c2ccc(Br)cc12)n1cnc2ccccc2c1=O (stereo not given) | 80% (active) |
| CCOc1cc(/C=N/NC(=O)c2cc(-c3ccccc3)nc3ccccc23)ccc1O | 16.1% |
| Cn1nccc1NC(=O)Nc1ccc(OC(F)(F)F)cc1 | 3.12% |
| Cc1cccc(OCC(O)CN2CCN(CCN3C(=O)c4cccc5cccc(c45)C3=O)CC2)c1C (stereo not given) | 1.57% |
| O=C(Nc1ccccc1C(=O)NCCCn1ccnc1)c1ccc(Cl)cc1Cl | 20.3% |
| Cc1no[n+]([O-])c1COc1ccccc1/C=C1\NC(=S)NC1=O | 25.2% |
| O=C(Nc1ccc(N2CCCCC2)cc1)c1cc(S(=O)(=O)N2CCOCC2)ccc1F | 0.49% |
| CCN(CC)C(=O)CC1(c2ccccc2OC)CCOC(C(C)C)C1 (stereo not given) | -3.4% |
| CCN(CC)c1ccc(/C=N/NC(=O)c2cnccn2)c(O)c1 | 22.4% |
| COc1ccccc1C(=O)NC(=S)Nc1ccccc1N1CCCCC1 | 76.4% (active) |
| Cc1ccc(NC(=O)CSc2nnc(CNC(=O)c3ccccc3F)o2)cc1Cl | 26.2% |
| O=C(CSc1nnc(SCc2ccc(F)cc2)s1)Nc1ccc(C(=O)O)cc1 | -0.59% |
| O=C(Nc1ccccc1)c1ccc2nsnc2c1 | 60.2% (active) |
| CC(C)[C@H](NC(=O)N1CC(=O)Nc2ccccc21)C(=O)N[C@@H](Cc1c[nH]c2ccccc12)C(=O)O | 10.6% |
| CCOC(=O)c1nc(C)n(-c2ccc(Cl)cc2Cl)n1 | 2.68% |
| Cc1nc(-c2ccccc2)sc1C(=O)/C=C/N(C)C | 3.46% |

| SMILES | activation |
| --- | --- |
| O=C(NCCc1ccc(Cl)cc1Cl)c1cc([N+](=O)[O-])c[nH]c1=O | 6.38% |
| O=C(COC(=O)c1cccc(Cl)c1)NC1CCCCCCC1 | 0.68% |
| CCCCN(C)CCC(=O)Nc1ccc(Cl)cc1 | 0.37% |
| COc1ccc2oc(C(=O)OCC(=O)N(CC(C)C)c3c(N)n(Cc4ccccc4)c(=O)[nH]c3=O)c(C)c2c1 | -3.35% |
| O=C(Nc1cc(C(F)(F)F)ccc1Cl)c1cc(C2CC2)on1 | 20.4% |
| CCOc1ccc(NC(=O)CCS(=O)(=O)c2ccc3c(c2)CCCN3C(=O)CC)cc1 | 4.35% |
| O=C(OCC(=O)N1CCN(c2ccccc2)CC1)c1ccc([N+](=O)[O-])s1 | 0.3% |
| COC(=O)C1=C(N)Oc2c(oc(CO)cc2=O)C1c1c(F)cccc1Cl (stereo not given) | -0.25% |
| Brc1ccc(Nc2c3c(nc4ncnn24)CCC3)cc1 | 104% (active) |
| COc1ccc2c(c1)CC[C@@H]1[C@@H]2CC[C@]2(C)C(=O)CC[C@@H]12 | -1.47% |
| CCc1nnc(NC(=O)/C=C/c2ccc(C)o2)s1 | 28.2% |
| CC1CC(C)(C)CC2(C1)NC(=O)N(CC(=O)Nc1nccs1)C2=O (stereo not given) | 2.2% |
| Cc1nc(-c2ccc([N+](=O)[O-])cc2)c(-c2ccccc2)o1 | 1.84% |
| COc1ccc(CCNC(=O)c2nnc(CS(=O)(=O)c3ccccc3)o2)cc1OC | -2.96% |
| Nc1ncc(CN2CCCC(C(=O)Nc3ccc(-c4ccco4)cc3)C2)cn1 (stereo not given) | 5.9% |
| OC(COc1ccc(CN2CCSCC2)cc1)CN1CCCCC1 (stereo not given) | -1.38% |
| COc1ccc2c(c1)c(C(=O)N/N=C/c1cccs1)c(C)n2C | 72.6% (active) |
| COc1ccc(N2CCN(C(=O)c3ccc(N4CCCCS4(=O)=O)cc3)CC2)cc1 | 1.84% |
| Fc1ccc(CSc2nnc(-c3cc4c(s3)-c3ccccc3CC4)o2)cc1 | 51.6% (active) |
| COCCN(C(=O)c1ccccc1F)c1c(N)n(Cc2ccccc2)c(=O)[nH]c1=O | 0.27% |
| COc1ccc(C(=O)NCC2CCCCC2)cc1S(=O)(=O)N1CCCC1 | 0.47% |
| Cc1cccc(N=Nc2c(C)[nH]n(-c3ccccc3)c2=O)c1 | 40% |
| COc1ccc(OCC(=O)Nc2cc(C)c(Cl)cc2OC)c([N+](=O)[O-])c1 | 3.52% |
| CCOc1ccc(OCC)c(NC(=O)CN(C)S(=O)(=O)c2cccc3nsnc23)c1 | 53.7% (active) |

| SMILES | activation |
| --- | --- |
| CCOc1ccc(NC(=O)Nc2cc(C)ccc2OC)cc1 | -5.37% |
| O=C(COC(=O)COc1ccccc1F)Nc1cccc(S(=O)(=O)N2CCCCC2)c1 | 0.3% |
| O=C(Cn1c(NCCO)nc2ccccc21)c1ccc(Cl)cc1Cl | 103% (active) |
| CCCCn1nc(C(=O)Nc2ccc(S(=O)(=O)Nc3ncccn3)cc2)c2ccccc2c1=O | 2.56% |
| O=C(CCc1c[nH]c2ccccc12)NCCOc1ccccc1 | 2.6% |
| O=C(CSc1nc2ccccc2[nH]1)Nc1nc(-c2ccccc2)c(-c2ccccc2)o1 | 5.78% |
| Cc1ccc(C(=O)N/C(=C\c2cn(S(=O)(=O)N(C)C)c3ccccc23)C(=O)N2CCCC2)cc1 | 0.25% |
| COc1ccc(N(CC(=O)NCc2ccc(F)cc2)C(=O)CCC(=O)Nc2nccs2)cc1 | 0.66% |
| Cc1cccc(C)c1NC(=O)C1CCCN1C(=O)OC(C)(C)C (stereo not given) | 4.06% |
| Cc1cccc2cc(C#N)c(N3CCCC3)nc12 | 51.3% (active) |
| Cc1cccc(/C=N/NC(=O)CNc2cccc3ccccc23)n1 | 46% |
| CN(C)c1ccc(CNC2C3CC4CC(C3)CC2C4)cc1 (stereo not given) | 1.86% |
| Nc1ccc2nn(-c3ccc(Cl)cc3)nc2c1 | 109% (active) |
| COc1ccccc1N1CCN(C(=O)c2cc3c(-c4ccc(Cl)cc4)nn(C)c3s2)CC1 | 121% (active) |
| COc1ccc(Nc2nc(N)nc(CSC(=S)N3CCC(C)CC3)n2)cc1 | 25.5% |
| CC1(C)CC(CCC(=O)Nc2ccccc2Cl)C(=O)O1 (stereo not given) | -0.84% |
| C#CCNc1ccc(C(=O)OCC)cc1 | -1.69% |
| CC(Sc1nnc(C2CC2)n1C1CC1)C(=O)Nc1ccc(C(N)=O)cc1 (stereo not given) | -0.58% |
| COc1ccc(OC)c(-c2csc(NC(=O)C3=NNC(=O)CC3)n2)c1 | 12.8% |
| CCOC(=O)CN1C(=O)C(=O)c2cc(C)ccc21 | -0.46% |
| CC(C)CCNC(=O)C(C)N(C(=O)Cn1nnc(-c2ccc(F)cc2)n1)C1CCCC1 (stereo not given) | -2.15% |
| Cc1nnc(SCC(=O)NC(=O)NC2CCCC2)n1N | 1.5% |
| CC(=O)NS(=O)(=O)c1ccc(NC(=O)/C=C/c2ccccc2Cl)cc1 | 7.35% |
